hgDAF-12 ag: H. glycines DAF-12 receptor agonists, primary screen, cell-based, luminescence, HEK293, GAL4 fusion, UAS-luciferase. Nuclear hormone receptor DAF-12 (Heterodera glycines), GAL4 fusion. HEK293 GAL4-hgDAF12 UAS-luciferase reporter, agonist luminescence; normalized to butyrate control. activation, % at 6.8 µM. hit rate 1.8% among 370,000;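 active = activation above a cutoff set at the mean of all screened compounds plus 3 SD, cut at about 10% in these data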;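 also: 0% = DMSO wells and 100% = sodium butyrate wells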
DAX1 inh-1: DAX1 (NR0B1) inhibitors, primary screen, cell-based, HEK293, Gal4-DAX1, luciferase luminescence. Nuclear receptor subfamily 0 group B member 1 (Homo sapiens), P51843. hit rate 0.99% among 340,000. inhibition, % at 6.75 µM. AID 504766, 2011. HEK293 Gal4-DAX1 luciferase reporter;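 active = inhibition above the mean over all tested compounds plus 3 SD, cut at about 4.2% in these data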;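 also: 0% = DAX1-transfected cells with DMSO and 100% = empty-vector control cells with DMSO; inhibition shows as a rise in luminescence from relieved DAX1 repression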
Target sequence (P51843 207-470 limits assumed): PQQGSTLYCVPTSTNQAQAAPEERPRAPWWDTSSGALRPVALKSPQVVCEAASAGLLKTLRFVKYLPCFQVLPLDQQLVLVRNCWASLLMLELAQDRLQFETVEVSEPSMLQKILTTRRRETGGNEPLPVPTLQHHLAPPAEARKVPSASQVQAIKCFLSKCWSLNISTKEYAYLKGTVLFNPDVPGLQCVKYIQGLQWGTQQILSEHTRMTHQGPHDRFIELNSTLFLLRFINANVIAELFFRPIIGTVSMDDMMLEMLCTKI
DAX1 inh-2: DAX1 (NR0B1) inhibitors on StAR promoter, primary screen, cell-based, luminescence, SF-1 (NR5A1), full-length DAX-1; HEK293T StAR-luciferase reporter, SF-1/DAX-1 repression relief; inhibition, % at 6.8 µM; hit rate 1.1% among 370,000; AID 652010, 2013;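 active = inhibition above the mean over all tested compounds plus 3 SD, cut at about 3.6% in these data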;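 also: 0% = DAX-1 cells with DMSO and 100% = cells lacking DAX-1 with DMSO; higher inhibition means more luminescence from relief of DAX-1 repression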
hcDAF12 agonist: H. contortus DAF-12 nuclear receptor activators, primary screen, cell-based, luminescence, HEK293, lit1-tk-luc reporter | HEK293 hcDAF-12 lit1-tk-luc reporter; 0% DMSO, 100% Δ7-dafachronic acid | activation, % at 6.8 µM | hit rate 1.4% among 370,000;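 active = activation above the mean of all tested compounds plus 3 SD, cut at about 5.5% in these data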;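 also: 100% = response to 3 µM Δ7-dafachronic acid high control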
ssDAF12 agonist: S. stercoralis DAF-12 nuclear receptor activators, primary screen, cell-based, luminescence, HEK293, GRIP1 co-expression, lit1-tk-luc; Nuclear hormone receptor DAF-12 (Strongyloides stercoralis); HEK293 ssDAF-12/GRIP1 lit1-tk-luc reporter; % of 3 µM dafachronic acid response; activation, % at 6.8 µM; hit rate 1% among 370,000;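 active = activation above the mean over all tested compounds plus 3 SD, cut at about 0.9% in these data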;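 also: 0% = DMSO-only wells and 100% = 3 µM delta7-dafachronic acid wells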
SMARCA2 activ: SMARCA2 (BRM) function activators, primary screen, cell-based, luminescence, high throughput. hit rate 1% among 370,000. activation, % at 9.1 µM. MG213 cells, MMTV-luciferase reporter, dexamethasone, overnight; in the data active = activation above about 7.8%;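 also: 0% = vehicle wells and 100% = reference activator wells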
LXR ag: LXR agonists, Gal4 luciferase reporter, confirmation, counter-screen for hcDAF-12 agonist project, cell-based, luminescence, HEK293, H. contortus campaign | shares compounds with hcDAF12 agonist | HEK293 Gal4-LXR tk-luc reporter, 24 h; normalized: DMSO 0%, positive control 100% | activation, % at 6.8 µM | 3,400 tested, under 10 active | AID 743027, 2013;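 active = mean percent activation of the reporter above a cutoff set as the average over tested compounds plus their standard deviation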
hcDAF12 conf: H. contortus DAF-12 receptor agonists, confirmation, cell-based, luminescence, HEK293, lit1-tk-luc, triplicate; shares compounds with hcDAF12 agonist; HEK293 hcDAF-12 lit1-tk-luc reporter; % of Δ7-dafachronic acid response; activation, % at 6.8 µM; hit rate 61% among 3,400;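 active = mean activation across triplicate tests above the threshold derived from the earlier primary screen, cut at about 5.5% in these data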;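 also: 0% = DMSO only wells and 100% = 3 µM Δ7-dafachronic acid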
hgDAF12 conf: H. glycines DAF-12 receptor agonists, confirmation, cell-based, luminescence, HEK293, GAL4-LBD fusion. shares compounds with hgDAF-12 ag. HEK293 GAL4-hgDAF12 luciferase reporter, agonist mode; percent of butyrate response. activation, % at 6.8 µM. hit rate 80% among 3,300;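 active = mean activation over triplicate wells above the hit cutoff derived from the earlier primary screen, cut at about 11% in these data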;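 also: 0% = DMSO low control and 100% = 2 mM sodium butyrate high control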
LXR ag 2: LXR agonists, Gal4 luciferase reporter, confirmation, counter-screen for hgDAF-12 agonist project, cell-based, luminescence, HEK293, H. glycines campaign. shares compounds with hgDAF-12 ag. 24 h. activation, % at 6.8 µM. 3,300 tested, under 10 active;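 active = mean activation of the triplicate above a set limit carried over from the primary screen, none filed active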
Active calls of the source: *; · = not tested or not shown. Most compounds without a hit are left out; they make up all but 4.8% or so of the library.

SMILES | hgDAF-12 ag | DAX1 inh-1 | DAX1 inh-2 | hcDAF12 agonist | ssDAF12 agonist | SMARCA2 activ | LXR ag | hcDAF12 conf | hgDAF12 conf | LXR ag 2
Fc1ccc(-c2csc(Nc3ccccn3)n2)cc1 | 20.4* | 3.4 | 2.3 | 20.6* | 4.3* | 0.4 | 2.0 | 15.6* | 26.2* | 1.0
N/C(CC(=O)Nc1ccc(F)cc1F)=N\OC(=O)c1cccs1 | 1.3 | 0.2 | -0.3 | 0.6 | -1.5 | -3.6 | · | · | · | ·
CC(C)c1ccc(NC(=O)COc2ccc(F)cc2C(=O)c2cnn(-c3ccccc3)c2)cc1 | 18.0* | 1.2 | 4.1* | 12.2* | 2.2* | 4.4 | 0.9 | 13.7* | 17.4* | 0.5
CCNC(=S)N1CCN(c2nc(-c3cccc(OC)c3)cs2)CC1 | -1.4 | -0.9 | -1.0 | -2.3 | -2.2 | -1.7 | · | · | · | ·
O=[N+]([O-])c1ccccc1COc1ccc(Cl)c2cccnc12 | 14.8* | 4.8* | 2.6 | 9.1* | 0.5 | 5.6 | 1.8 | 7.8* | 16.5* | 1.0
O[C@@H](CNC[C@H](O)c1ccccc1)c1ccccc1 | 0.3 | -1.0 | -0.1 | -0.2 | -0.6 | -4.5 | · | · | · | ·
CCOC(=O)C1[C@H]2C(=O)N(C(C)c3ccc(OC)cc3)C[C@]23C=C[C@H]1O3 (stereo not given in full) | -0.7 | 0.0 | 0.3 | -0.1 | -0.9 | -1.9 | · | · | · | ·
Cc1cc(NC(=O)Nc2ccccc2F)ccc1Br | 20.9* | 2.9 | 3.5 | 7.1* | 0.6 | 1.3 | 1.3 | 6.3* | 17.7* | 1.1
CN(C)c1ccc(-c2nc3ccccn3c2/N=C/c2ccc(Br)cc2)cc1 | 16.4* | -0.2 | 2.9 | 7.5* | 1.4* | 4.6 | 1.2 | 4.7 | 8.3 | 0.6
O=C(Nc1cccnc1)Nc1ccc(F)c(Cl)c1 | 2.2 | -0.8 | -0.7 | -0.8 | -0.8 | 6.2 | · | · | · | ·
CCc1cccc(NC(=O)c2cnn(-c3ccccc3)c2C)c1 | 18.9* | 4.2 | 3.1 | 7.9* | 0.1 | 3.3 | 1.4 | 3.7 | 15.9* | 0.7
Cc1ccc(C2=NN(S(C)(=O)=O)C(c3cccs3)C2)cc1 (stereo not given) | 14.4* | 2.7 | 1.7 | 7.6* | 0.3 | 4.0 | 0.9 | 4.9 | 14.1* | 0.4
CCOC(=O)/C(=N\Nc1ncnc2ccccc12)c1ccc(C)cc1 | 20.7* | -0.5 | 2.2 | 18.5* | 2.5* | 5.5 | 1.8 | 18.9* | 19.7* | 1.2
CCc1ccc(C2=NN(S(C)(=O)=O)C(c3cccs3)C2)cc1 (stereo not given) | 14.8* | 1.2 | 2.7 | 11.7* | 2.6* | 4.4 | 1.3 | 6.1* | 23.0* | 1.1
Cc1cc(OCc2nc3ccccc3s2)ccc1N | 14.4* | 2.5 | 2.2 | 13.2* | 2.0* | 3.9 | 1.5 | 13.9* | 18.5* | 0.8
